Data on 15 compounds can be found in PubChem BioAssay (EPA / NIEHS).

Several values for one entry are separate records, joined by “and”; a condition that tells them apart may be missing. Identical values can stand only once. Activity calls are given as the source filed them. Rule for the calls: active = hit-call score of the fitted dose curve at least 0.9, where 1 is the maximum; inactive = score below 0.9.

Assay [1] has as its target Paired box protein Pax-6 (Homo sapiens) (UniProt P26367). Briefly: ATG_Pax6_CIS: Attagene CIS-FACTORIAL HepG2 Assay for human Paired Box 6 (PAX6) (AID 2282956). Particulars: HepG2 CIS-FACTORIAL PAX6 reporter transcription, RNA readout; actives raise or lower the signal. The procedure, abridged: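 HepG2 cells transiently transfected with multiplexed cis-promoter reporter units (endogenous TF activity) were dosed for 24 h. Reporter mRNA was quantified by RT-PCR, 6-FAM labeling, HpaI digestion and capillary electrophoresis; bidirectional fitting versus DMSO baseline.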

Assay [2] can be described thus: ATG_PXRE_CIS: Attagene CIS-FACTORIAL HepG2 Assay for human Pregnane X Receptor Element (PXRE) (AID 2282957). Particulars: HepG2 Attagene CIS-FACTORIAL PXRE reporter, mRNA; actives raise or lower the signal. The method in brief:
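Cis-element reporter mRNA in human hepatoma HepG2 cells is measured 24 h post-dosing by RT-PCR, primer-extension labeling and capillary electrophoresis; gain or loss of signal is fitted relative to DMSO.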

Assay [3] in a line: ATG_PPRE_CIS: Attagene CIS-FACTORIAL HepG2 Assay for human Peroxisome Proliferator-activated Response Element (PPRE) (AID 2282958). To be noted: HepG2 PPRE cis-element reporter, Attagene transcription factor profiling; actives raise or lower the signal. The procedure, abridged: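 HepG2, transient MRTU transfection (cis promoter elements, endogenous TFs). 24 h dosing. RNA → oligo(dT) RT → PCR → 6-FAM primer extension → HpaI digest → CE. Bidirectional fit vs DMSO.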

Assay [4] in a line: ATG_Sox_CIS: Attagene CIS-FACTORIAL HepG2 Assay for human SRY-box transcription factor (SOX) (AID 2282960). To be noted: HepG2 Attagene cis-factorial SOX reporter, mRNA; actives raise or lower the signal. The procedure, abridged: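 Endogenous factor activity in human liver HepG2 cells carrying transfected cis-regulated reporter units. RNA taken 24 h post-dose, reverse-transcribed, PCR-amplified and sized by capillary electrophoresis. Gain or loss of signal fitted relative to DMSO.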

The target of assay [5] is Transcription factor Sp1 (Homo sapiens) (UniProt P08047). Kind of assay: ATG_Sp1_CIS: Attagene CIS-FACTORIAL HepG2 Assay for human Specificity Protein 1 (Sp1) (AID 2282961). To be noted: HepG2 Sp1 cis-reporter transcription, actives raise or lower the signal. The method in brief: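 Transient MRTU-transfected HepG2, 24 h compound exposure. Total RNA → oligo(dT) RT → PCR of reporter → 6-FAM primer extension → HpaI digest → CE. Endpoint fitted both directions vs DMSO.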
Sequence of Transcription factor Sp1 (Homo sapiens) (P08047 whole entry, looked up): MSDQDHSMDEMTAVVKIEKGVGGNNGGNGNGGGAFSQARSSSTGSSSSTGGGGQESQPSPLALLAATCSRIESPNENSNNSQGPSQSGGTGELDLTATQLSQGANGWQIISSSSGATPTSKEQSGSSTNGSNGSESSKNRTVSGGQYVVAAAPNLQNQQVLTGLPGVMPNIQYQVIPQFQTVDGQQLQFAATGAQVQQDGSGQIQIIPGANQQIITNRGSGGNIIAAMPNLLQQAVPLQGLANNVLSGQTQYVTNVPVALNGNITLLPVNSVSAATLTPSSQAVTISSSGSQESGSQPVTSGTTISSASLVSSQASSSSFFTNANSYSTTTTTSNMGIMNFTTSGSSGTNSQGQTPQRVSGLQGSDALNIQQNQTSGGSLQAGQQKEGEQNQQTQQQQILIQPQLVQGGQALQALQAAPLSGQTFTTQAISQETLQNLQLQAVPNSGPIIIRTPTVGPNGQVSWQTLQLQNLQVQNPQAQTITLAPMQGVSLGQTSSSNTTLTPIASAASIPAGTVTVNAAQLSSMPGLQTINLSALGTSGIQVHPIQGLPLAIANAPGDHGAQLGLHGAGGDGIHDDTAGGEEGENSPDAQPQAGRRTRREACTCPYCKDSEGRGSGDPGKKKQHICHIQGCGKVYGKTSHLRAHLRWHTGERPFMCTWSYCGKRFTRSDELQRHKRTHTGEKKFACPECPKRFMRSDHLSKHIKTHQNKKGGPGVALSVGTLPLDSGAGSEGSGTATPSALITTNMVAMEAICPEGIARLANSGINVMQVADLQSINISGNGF

Assay [6] can be described thus: ATG_SREBP_CIS: Attagene CIS-FACTORIAL HepG2 Assay for human Sterol Regulatory Element Binding (SREBP) (AID 2282962). To be noted: HepG2 Attagene cis-factorial SREBP reporter, mRNA; actives raise or lower the signal. The method in brief: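 HepG2 cells transiently transfected with multiplexed cis-element reporter units report endogenous transcription factor activity. After 24 h of chemical exposure, reporter mRNA was quantified by RT-PCR, 6-FAM labelling, HpaI digestion and capillary electrophoresis; bidirectional fits used DMSO as baseline.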

Assay [7] concerns the target Signal transducer and activator of transcription 3 (Homo sapiens) (UniProt P40763). Kind of assay: ATG_STAT3_CIS: Attagene CIS-FACTORIAL HepG2 Assay for human Signal Transducer and Activator of Transcription 3 (STAT3) (AID 2282963). To be noted: HepG2, Attagene cis-factorial STAT3 reporter transcription; actives raise or lower the signal. The method in brief: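 Values derive from bidirectional fits relative to DMSO of reporter mRNA levels, measured by RT-PCR with capillary electrophoresis, in HepG2 cells carrying transiently transfected cis-regulated reporter units and exposed 24 h.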

Assay [8] in a line: ATG_TA_CIS: Attagene CIS-FACTORIAL HepG2 Assay for human TA Basal Promoter (AID 2282964). Particulars: HepG2 Attagene CIS-factorial TA basal promoter reporter; actives raise or lower the signal. The method in brief:
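Read-out: fluorescent reporter-transcript fragments resolved by capillary electrophoresis after RT-PCR and HpaI digestion. Source: HepG2 cells carrying transiently transfected multi-reporter cis constructs, treated 24 h. Endpoint fitted bidirectionally relative to DMSO.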

Assay [9] is described as follows: ATG_TCF_b_cat_CIS: Attagene CIS-FACTORIAL HepG2 Assay for human T-Cell-Factor with beta-catenin (TCF/b-cat) (AID 2282965). To be noted: HepG2 TCF/beta-catenin cis-reporter transcription, actives raise or lower the signal. The method in brief: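 HepG2, transient MRTU transfection, cis-element-driven reporters (endogenous TFs). 24 h compound exposure. Readout: reporter mRNA by RT-PCR + 6-FAM primer extension, HpaI digest, capillary electrophoresis. Gain/loss fit vs DMSO baseline.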

Assay [10] is described as follows: ATG_RORE_CIS: Attagene CIS-FACTORIAL HepG2 Assay for human RAR-related Orphan Receptor Element (RORE) (AID 2282959). To be noted: HepG2 Attagene cis-factorial RORE reporter, mRNA; actives raise or lower the signal. The method in brief:
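Transient MRTU transfection of human HepG2 liver cells (FuGene 6); 24 h compound exposure; TriZol RNA, oligo(dT) RT, PCR, FAM labeling, HpaI cut, CE fragment analysis. DMSO = negative control/baseline.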

Sequence of Paired box protein Pax-6 (Homo sapiens) (P26367 whole entry, looked up): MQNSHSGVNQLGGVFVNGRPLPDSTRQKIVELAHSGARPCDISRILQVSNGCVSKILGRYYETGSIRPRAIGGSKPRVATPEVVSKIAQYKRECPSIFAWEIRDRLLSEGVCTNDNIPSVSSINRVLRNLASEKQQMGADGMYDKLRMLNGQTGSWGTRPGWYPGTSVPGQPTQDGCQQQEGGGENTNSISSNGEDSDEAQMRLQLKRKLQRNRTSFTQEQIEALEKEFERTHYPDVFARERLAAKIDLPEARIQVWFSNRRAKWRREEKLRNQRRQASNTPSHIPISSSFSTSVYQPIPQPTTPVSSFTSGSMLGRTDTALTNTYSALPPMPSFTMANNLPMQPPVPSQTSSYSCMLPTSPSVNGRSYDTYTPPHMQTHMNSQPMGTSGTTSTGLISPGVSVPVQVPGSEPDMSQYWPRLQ
Sequence of Signal transducer and activator of transcription 3 (Homo sapiens) (P40763 whole entry, looked up): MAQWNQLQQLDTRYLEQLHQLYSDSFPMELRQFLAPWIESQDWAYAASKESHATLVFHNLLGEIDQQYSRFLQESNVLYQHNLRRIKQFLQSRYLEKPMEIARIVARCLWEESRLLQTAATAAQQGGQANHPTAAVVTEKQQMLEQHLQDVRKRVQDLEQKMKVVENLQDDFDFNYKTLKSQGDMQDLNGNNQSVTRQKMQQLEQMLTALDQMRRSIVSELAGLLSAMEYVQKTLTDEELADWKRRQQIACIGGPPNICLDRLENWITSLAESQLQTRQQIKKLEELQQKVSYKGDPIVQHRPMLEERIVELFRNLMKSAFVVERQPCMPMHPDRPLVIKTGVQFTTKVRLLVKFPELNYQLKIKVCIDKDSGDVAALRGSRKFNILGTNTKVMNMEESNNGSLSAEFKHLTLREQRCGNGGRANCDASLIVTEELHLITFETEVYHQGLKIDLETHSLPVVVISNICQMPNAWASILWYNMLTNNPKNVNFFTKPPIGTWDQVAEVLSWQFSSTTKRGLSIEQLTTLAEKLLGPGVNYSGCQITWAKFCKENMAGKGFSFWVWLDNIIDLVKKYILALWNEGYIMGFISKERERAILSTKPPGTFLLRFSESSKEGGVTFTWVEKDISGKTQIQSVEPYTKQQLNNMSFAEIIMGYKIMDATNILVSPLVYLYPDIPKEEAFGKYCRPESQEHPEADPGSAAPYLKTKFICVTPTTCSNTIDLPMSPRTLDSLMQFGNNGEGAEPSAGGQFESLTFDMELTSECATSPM

For the compound `COP(=S)(OC)Oc1c(Cl)cc(C)cc1Cl`, the compound was classed as inactive in assay [1], in assay [3], in assay [4], in assay [5], in assay [6] and in assay [7]. Also, the call in [8] and in assay [9] was inactive. The AC50 in [2] was 4.62 µM (active).

Consider `CN(C)N=O`, for which the result in [1], in assay [10], in assay [4], in [5], in assay [6] and in assay [7] was inactive. Besides, the outcome in assay [8] and in [9] was inactive. In [2], the AC50 was 100 µM (active) and 55.8 µM (active).

Take `CC(C)CCCCCCOC(=O)c1ccccc1C(=O)OCCCCCCC(C)C`: the call in assay [1], in [4], in assay [5], in [6], in assay [7] and in assay [8] was inactive. Also, the compound was classed as inactive in assay [9]. The AC50 in assay [2] is 1.39 µM (active).

Turning to `ClCC(Cl)CCl`, the compound was classed as inactive in assay [1], in assay [2], in [10], in [4], in assay [5] and in [6]. Besides, the call in assay [7], in assay [8] and in [9] was inactive.

As to `CC12CC1(C)C(=O)N(c1cc(Cl)cc(Cl)c1)C2=O` (stereo not given), the outcome in assay [1], in assay [3], in assay [10], in assay [5], in assay [6] and in [7] was inactive. For the same compound, the compound was classed as inactive in [8] and in assay [9]. The AC50 in assay [2] is 4.87 µM (active) [middle of 4 runs].

In the case of `Fc1ccc(C2(Cn3cncn3)OC2c2ccccc2Cl)cc1` (stereo not given), the outcome in assay [1], in assay [10], in [4], in assay [5], in assay [7] and in assay [8] was inactive. Moreover, in assay [9], the outcome was inactive. Besides, the AC50 in [2] is 3.04 µM (active); in assay [6], 27.3 µM (active).

Turning to `Cc1ccc(N)cc1Cl`, the outcome in assay [1], in [2], in [10], in [4], in assay [5] and in [6] was inactive. For the same compound, the compound was classed as inactive in assay [7], in [8] and in assay [9].

Consider `CCN1CCC2(CC1)COc1cc3c(cc12)N(C(=O)c1ccc(-c2ccc(-c4nnc(C)o4)cc2C)cc1)CC3`, for which the outcome in assay [1], in assay [2], in assay [3], in assay [10], in assay [5] and in [6] was inactive. Further, the outcome in assay [7] and in [8] was inactive. In addition, the AC50 in assay [9] was 6.25 µM (active).

For the compound `CC(C)C1CCC(Cc2ccc(Cl)cc2)C1(O)Cn1cncn1` (stereo not given), the compound was classed as inactive in assay [1], in [10], in [4], in assay [5], in [6] and in assay [7]. In addition, the compound was classed as inactive in [8] and in assay [9]. For the same compound, the AC50 in assay [2] was 1.04 µM (active).

With `O=C(O)Cc1ccccc1`, the outcome in assay [1], in [2], in assay [10], in assay [4], in assay [5] and in assay [6] was inactive. Also, the compound was called inactive in [7], in [8] and in assay [9].

Consider `C[C@@H](Oc1ccc(Cl)cc1Cl)C(=O)O`, for which the result in assay [1], in assay [2], in assay [10], in assay [4], in assay [5] and in [6] was inactive. Further, the call in [7], in [8] and in assay [9] was inactive.

Turning to `CN(C)P(=O)(N(C)C)N(C)C`, the compound was classed as inactive in assay [2], in assay [3], in assay [10], in assay [4], in assay [5] and in assay [6]. Besides, the compound was classed as inactive in [7], in [8] and in assay [9].

Regarding `CC(C)OC(=O)Nc1ccccc1`, the AC50 in assay [2] was 100 µM (active). Besides, the call in assay [10], in assay [5], in assay [6], in [7], in assay [8] and in [9] was inactive.

Turning to `CCC(=O)C(CC(C)N(C)C)(c1ccccc1)c1ccccc1` (stereo not given), the figures for the AC50 in assay [2] and in assay [6] were 18.6 µM (active) and 14.2 µM (active), respectively. The compound was called inactive in [3], in assay [10], in [4], in [5], in assay [7] and in [8]. In assay [9], the outcome was inactive.

Take `NC(=O)O`: the outcome in assay [2], in assay [4], in assay [5], in [6], in assay [7] and in assay [8] was inactive. Also, the outcome in [9] was inactive.

Usually AC50 stands for the concentration giving half of the maximal activity seen.
